Source: PubChem BioAssay AID588855 (National Center for Advancing Translational Sciences (NCATS), 2011)
Out of some 410,000 compounds screened, about 5,000 (1.2%) were called active. Roughly 13% stayed inconclusive and do not appear here. The call rests on the fitted dose curve; in most records, active means well fitted inhibition curve with a large enough effect; inconclusive means small, poorly fitted or top-dose-only effect; inactive means no such curve, though single readings can be large or run the other way. For the sample, actives were picked, then their nearest neighbours and some compounds at random.

test: qHTS for Inhibitors of TGF-b; conditions: HepG2 CAGA-GFP TGF-b/SMAD3 reporter, GFP fluorescence, 18 h, TGF-beta stimulated, 500 pg/mL final; series mostly up to 46.1 µM; further: nearly all actives have a fitted effect of over 65% in size
Procedure, shortened: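 Read-out: total well GFP (ex488/em500-530) summed from mean per-cell fluorescence. Cells: HEPG2 CAGA-GFP, 1% FBS DMEM, 18 h at 37 degrees C with 500 pg/mL final TGF-beta. Unstimulated wells served as the full-inhibition control; stimulated DMSO wells = 0%.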
Potency means the concentration at half of the fitted maximal effect.

Potency, inactive:
c1ccc(CNCc2ccc(CNCc3ccccc3)cc2)cc1
Brc1cccc(-c2nnn3c2nc(NC2CCCCC2)c2ccccc23)c1
CC[C@@H](C)[C@@H]1CN([C@@H](C)CN2CCC[C@H]2CN2C(N)=NC[C@H]2C(C)C)C(=N)N1CCc1ccc(Cl)c(Cl)c1
CCS(=O)(=O)Nc1cccc(-c2cc(-c3ccccc3)c3cc(C)ccc3n2)c1
Cc1cccc(NC(=O)C2CCN(C(=O)NC3CCCCC3)CC2)c1
CCCn1c2ccccc2c2cnn(CC(=O)NCCCOC(C)C)c(=O)c21
CO[C@H]1O[C@@H]2O[C@@]3(C)CC[C@@H]4[C@@H](C)CC[C@@H]([C@H]1C)[C@@]24OO3
Clc1cccc[n+]1CCCC[n+]1ccccc1Cl
CCCc1nn2c(=O)cc(COC(=O)c3ccc(NC(=O)C(C)Oc4ccccc4)cc3)nc2s1 (stereo not given)
CCOC(=O)c1ccccc1NC(=O)c1sc2nc(-c3ccc(F)cc3)cn2c1C
COc1ccccc1CNS(=O)(=O)c1ccc2c(c1)NC(=O)CS2
CCOC(=O)CN1CCC(c2ccccc2)CC1
COc1ccc(NC(=O)c2sc3nc(-c4cc5cccc(OC)c5oc4=O)[nH]c(=O)c3c2C)cc1
Cc1ccc(C(=O)Nc2ccc(OCc3cc(=O)n4c5c(sc4n3)CCCC5)cc2)cc1
CN(C)c1cccc2ccccc12
CC(=O)c1nn(-c2ccc(OC(F)(F)F)cc2)nc1Nc1ccccc1
CCC(=O)Nc1ccc(C)cc1-c1nc2ccccc2n(Cc2ccccc2)c1=O
Cc1ccn2c(Nc3ccc4c(c3)OCCO4)c(-c3ccc(C)s3)nc2c1
O=C(NNC(=O)C(O)c1ccccc1)NC1CCCCC1 (stereo not given)
Cc1ccc(CN2CCc3nc(N4CCN(C)CC4)ncc3C2)cc1
COc1ccc(C2=CC(c3ccccc3Cl)n3nc(-c4ccc(Cl)cc4)nc3N2)cc1 (stereo not given)
O=C(NCc1cn2ccsc2n1)Nc1cccc(Cl)c1
CCN(CC)S(=O)(=O)c1cc(C(=O)Nc2cc(S(=O)(=O)N3CCOCC3)ccc2N2CCCC2)ccc1F
CCc1ccc(C2C(C(=O)Nc3ccccc3)=C(C)Nc3c(C(=O)Nc4ccc(C)cc4)cnn32)cc1 (stereo not given)
CCN(CC)S(=O)(=O)c1ccc(N2CCOCC2)c(NC(=O)c2ccc(=O)n(C)n2)c1
O=S1(=O)CC(N2CCC(Cc3ccccc3)CC2)CN1Cc1ccccc1 (stereo not given)
N=C1C(c2nc3ccccc3[nH]2)=C(O)CN1NC(=O)c1c[nH]c2ccccc12
COc1ccc2c(C(=O)c3ccc(C)cc3)n(CCC(N)=O)[n+]([O-])c2c1
CCOC(=O)c1c(S(=O)(=O)N2CCC(C(=O)NCc3ccccc3OC)CC2)c(C)n(C)c1C
CCN(CC)c1ccc(NC(=O)Cn2nc3c(cc2=O)CCCC3)c(C)c1
COc1ccc(C(=O)Nc2ccc(-n3nncc3-c3ccccc3)cc2)cc1OC
NC1=NC[C@@H](Cc2ccc(O)cc2)N1CC1CCCCC1
O=C(NC1CCN(Cc2ccccc2)CC1)c1cc(Br)c(Br)[nH]1
CCOc1ccccc1NC(=O)Cn1c2ncccc2c(=O)n1-c1ccc(C)c(C)c1
CC(C)(C)SCCNC(=O)c1cccc([N+](=O)[O-])c1
CCNS(=O)(=O)c1ccc(NC(=O)CSc2nc(-c3ccco3)cc(C(F)(F)F)n2)cc1
Cc1ccc(C(=O)NC23CC4CC(CC(C4)C2)C3)c(Cl)c1
Cc1nnc(N2CCCC(C(=O)NCCN(C)C)C2)c2nn(-c3ccccc3)c(C)c12 (stereo not given)
O=C(Nc1ccccc1Cl)N1CCC(CN2CCCCC2)CC1
Cc1ccc(S(=O)(=O)/N=C(\N)c2ccc(F)cc2)cc1
CN1CCN(C2(CNC(=O)COc3ccc(C(C)(C)C)cc3)CCCCC2)CC1
CC(NC(=O)CCC(=O)N1CCN(S(=O)(=O)c2ccc(Cl)cc2)CC1)c1ccccc1 (stereo not given)
CCOc1ccc(NC(=O)C2CCN(S(=O)(=O)c3cc(-c4noc(C)n4)ccc3C)CC2)cc1
O=C1CC(c2ccccc2)CC2=C1C(c1ccco1)n1nc(C(F)(F)F)nc1N2 (stereo not given)
Cc1ccc(-c2cnc(C3CC3)o2)cc1S(=O)(=O)Nc1cccc(C)c1C
Cc1ccc(-n2c(SCC(=O)N3c4ccccc4Sc4ccccc43)nnc2-c2ccncc2)cc1
CSc1ccc(NC(=O)Cn2nnnc2-c2ccccc2F)cc1
Fc1ccc(-c2nc(Nc3cccc(Cl)c3)nc3c2COc2ccccc2-3)cc1
O=C(NCc1cccs1)c1cc(-c2ccccn2)nc2ccc(Br)cc12
CCn1c(=O)cc(OCC(=O)Nc2cc(Cl)c(OC)cc2OC)c2ccccc21
O=C(CCC(=O)c1ccccc1)NCc1cccc(C(F)(F)F)c1
CCS(=O)(=O)N1CCc2cc(C(=O)NCc3ccc(C)cc3)ccc21
CC(C)=CC(=O)Nc1nnc(-c2ccc(F)cc2)s1
CCc1ccc(CNC(=O)C2CCN(c3nn4cc(-c5ccc(F)cc5)nc4s3)CC2)cc1
O=C(NC1CC(=O)N(c2ccc(F)cc2)C1)c1cccs1 (stereo not given)
Cc1ccc(C)n1NC(=O)c1ccc([N+](=O)[O-])cc1
COc1cc(Br)cc2cc(S(=O)(=O)c3ccccc3)c(=O)oc12
CCOc1ccccc1C(=O)Nc1ccc(S(=O)(=O)N2CCCCC2c2cccnc2)cc1 (stereo not given)
CCOC(=O)c1ccc2c(c1)N(Cc1cccc(OC)c1)C(=O)c1ccccc1S2(=O)=O
COc1ccc(OC)c(-c2csc(-c3c(N)c(C(=O)c4ccccc4)n4ccccc34)n2)c1
CC1(C)CC(=O)C=C(NCCCNC2CCCCC2)C1
O=C(CSc1nc2c(c(=O)[nH]1)CN(Cc1ccc3c(c1)OCO3)CC2)Nc1cc(F)ccc1F
CC(=O)c1cccc(NC(=S)N2CCCC2)c1
COc1ccc(-c2onc(C)c2C)cc1S(=O)(=O)NCCc1ccccc1
CC(C)C12CN3CC(C(C)C)(CN(C1)C3c1ccc(OCc3ccccc3)cc1)C2=O (stereo not given)
CN(Cc1ccccc1)C(=O)CCS(=O)(=O)c1cc(Br)cc2c1N(C(=O)C1CC1)CC2
Cc1csc[n+]1CCC1CCCCC1
O=S(=O)(c1ccc(Br)cc1)c1nnn2c1nc(NC1CCCCCC1)c1sccc12
Cc1cccc(OCC(=O)N(Cc2ccc(C(C)C)cc2)Cc2ccco2)c1C
CCC(C)N(C(=O)CSc1nnnn1-c1ccccc1OC)C1CCS(=O)(=O)C1 (stereo not given)
N#C/C=C/N1CCN(Cc2ccc3c(c2)OCO3)CC1
O=C1NC[C@@H](Cc2ccc(O)cc2)N(CCc2cccc(F)c2)C1=O
COc1ccc(CNS(=O)(=O)c2ccc(-c3cnc(C4CC4)o3)cc2)cc1
CCc1cccc(NC(=O)Cn2nc(CC)n3c(cc4cc(C)ccc43)c2=O)c1
CC(=O)Nc1ccc(C=Cc2ccc([N+](=O)[O-])cc2)cc1
O=C(Nc1ncccc1O)c1ccc(C(=O)c2ccccc2)cc1
CCCN(CCC)CCNC(=O)c1cc2c(C)nc3ccccc3c2o1
O=C(CC1Oc2ccc(Cl)cc2NC1=O)NCc1ccccc1 (stereo not given)
CCOc1ccc(CNC(=O)c2ccc3nc(CC)c(CC)nc3c2)cc1OC
COc1ccc(-c2cn3c(C)c(C(=O)Nc4cc(C)cc(C)c4)sc3n2)cc1
Nc1ccccc1N

Potency, active:
CCCOc1ccc(F)cc1-c1cc(C(=O)Nc2ccc(F)c(Cl)c2)[nH]n1 11.2 µM
CN(C)c1nc(=Nc2cccc(Cl)c2)ss1 0.282 µM
CCCOc1ccc(-c2cccc(NS(=O)(=O)c3ccccc3)c2)nn1 10 µM
Cc1nc2cc(C(F)(F)F)ccc2n1CCNc1nc(-c2cc(Cl)c(N)c(Cl)c2)cs1 11.2 µM
Oc1c(CN2CCCC2)cc(COCc2ccccc2)c2cccnc12 4.47 µM
Cc1ccc(Nc2nc(CSc3nnc(-c4ccncc4)n3-c3ccccc3C)cs2)cc1 11.2 µM
O=S(=O)([N-]c1nc2ccccc2nc1-[n+]1ccc(Cc2ccccc2)cc1)c1ccc(Br)s1 2.82 µM
C=C(C)C(=O)O[C@H]1C/C(C)=C\C(=O)/C=C(\C)[C@H](O)[C@@H]2OC(=O)C(=C)[C@@H]21 3.55 µM
Cc1cccc(NC(=O)c2ccc([N+](=O)[O-])o2)c1 11.2 µM
O=C(Nc1ccc(Cl)cc1)Nc1nnc(/C=C/c2ccccc2)s1 7.08 µM
Cc1nnc(N2CCC(C(=O)Nc3ccc(F)cc3)CC2)c2nn(-c3ccc(Cl)cc3)c(C)c12 10 µM
Cc1c(Cl)cccc1NC(=O)C1CCCN(C(=O)c2cnn(-c3ccccc3)c2-n2cccc2)C1 (stereo not given) 12.6 µM
Cc1ccc(CN2CCC(CNC(=O)c3cnn(-c4ccccc4Cl)c3C3CCN(C(=O)OC(C)(C)C)CC3)CC2)cc1 15.8 µM
CCOc1ccc(CCN2C(=S)N([C@@H](CC(C)C)CN3CCC[C@@H]3CN3C(=S)NC[C@@H]3Cc3ccc(O)cc3)C[C@@H]2CC(C)C)cc1 10 µM
CCCSC(=S)NC1CCS(=O)(=O)C1 (stereo not given) 11.2 µM
CC1CC2=C(CC1/C=N/NC(N)=S)C(C)(C)CCC2 (stereo not given) 10 µM
O=C(NCCCN1CCN(c2cccc(Cl)c2)CC1)c1nnc(Cc2ccc(F)cc2Cl)o1 10 µM
Cc1ccccc1C(CC(=O)c1cccs1)C(C#N)C#N (stereo not given) 20 µM
CCOC(=O)C1=C(N)N(c2ccc(C)cc2)C2=C(C(=O)CCC2)C1c1cccs1 (stereo not given) 11.2 µM
COc1cccc(-c2cc3nc4c(c(N5CCC6(CC5)OCCO6)n3n2)CCCC4)c1 12.6 µM
C[C@@H](NC(=O)OC(C)(C)C)c1nnc(S(=O)(=O)Cc2ccccc2)o1 14.1 µM
FC(F)(F)c1cccc(N/N=C/c2ccccc2)c1 11.2 µM
CCCOc1ccc(C(=O)C(CCC(CNCC)C(=O)c2ccc(OCCC)cc2)CNCC)cc1 (stereo not given) 3.16 µM
CN(C)CCNC(=O)c1ccc(Cl)c2cc3ccccc3nc12 3.55 µM
